# Screening data from PubChem.
# A selection: hits, their analogues and other compounds. The true share with any hit is near 2.1%.
# STK33 inh = STK33 kinase inhibitors, primary screen, biochemical, luminescence, ADP-Glo, MBP substrate; inhibition, % at 12.5 µM; hit rate 0.44% among 27,000; AID 2322, 2010; in the data active = inhibition above about 20%; inconclusive = no clear call, values can overlap the other calls
# ID4 SMM = binders of human ID4 protein, primary screen, biochemical, small molecule microarray, single point; DNA-binding protein inhibitor ID-4 (Homo sapiens), P47928; Flag-ID4 binding, fluorescence F/B; calls only; hit rate 1.2% among 31,000; call rule not given here;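 note: a binder raises fluorescence above local background on the spot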
# Target sequence (P47928 whole entry, looked up): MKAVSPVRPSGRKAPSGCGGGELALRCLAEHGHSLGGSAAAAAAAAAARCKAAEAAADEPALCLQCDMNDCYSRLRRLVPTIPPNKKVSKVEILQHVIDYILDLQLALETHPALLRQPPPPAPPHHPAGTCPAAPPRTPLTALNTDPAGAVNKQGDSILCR
# p53 PUMA act = mutant p53 pathway re-activators, primary screen, cell-based, SW480, luciferase, single point, HTS; hit rate 1.5% among 28,000; activation, % at 9.98 µM; SW480 PUMA-promoter luciferase, p53 mutant reactivation; in the data active = activation above about 52%; inconclusive = no clear call, values can overlap the other calls
# Numbers without * were called inactive; i = inactive; ? = inconclusive; · = no result shown; + = active, no number.
SMILES,STK33 inh,ID4 SMM,p53 PUMA act
C[C@@H]1CN([C@@H](C)CO)C(=O)c2cc(-c3ccncc3)cnc2O[C@H]1CN(C)C,·,+,·
COc1ccccc1NC(=O)c1c(NC(=O)COc2ccccc2)sc(C)c1C,-1,i,-11
CNC[C@H]1Oc2c(N)cccc2C(=O)N([C@@H](C)CO)C[C@H]1C,3,i,-1
Cc1ccc(NC(=O)CSc2nnc(-c3ccncc3)n2C)c(Br)c1,-5,i,1
CC(C)(C)c1ccc(OCC(=O)NCc2ccco2)c(Br)c1,-3,i,88*
CNC[C@H]1Oc2ncc(C3=CCCC3)cc2C(=O)N([C@H](C)CO)C[C@H]1C,·,+,1
C[C@@H]1CN([C@@H](C)CO)S(=O)(=O)c2ccc(-c3cccc(C(=O)N(C)C)c3)cc2O[C@H]1CN(C)C(=O)Nc1ccc(F)cc1,·,·,5
COc1ccc2cc(C(=O)NCc3ccco3)c(=O)oc2c1,-1,i,74*
COC(=O)c1cc(OC)c(OC)cc1NC(=O)C(C)Oc1cccc(Cl)c1 (stereo unspecified),-1,i,-17
CC(=O)N(C)C[C@@H]1Oc2cc(-c3ccccc3C)ccc2S(=O)(=O)N([C@H](C)CO)C[C@@H]1C,·,+,-12
C[C@@H]1CN([C@H](C)CO)C(=O)c2cc(NS(=O)(=O)c3ccccc3)ccc2O[C@@H](C)CCCCO[C@@H]1CN(C)C(=O)c1ccncc1,·,+,1
C[C@@H]1CN([C@H](C)CO)C(=O)c2cc(NC(=O)Nc3ccc4c(c3)OCO4)ccc2O[C@@H]1CN(C)Cc1ccncc1,·,i,-5
COc1ccc(CC(=O)Nc2cccc(-c3nnc(-c4ccc(C)cc4)o3)c2)cc1OC,0,i,5
C[C@@H]1CCCCO[C@H](CN(C)C(=O)Nc2cccc3ccccc23)[C@@H](C)CN([C@H](C)CO)C(=O)c2cc(NS(=O)(=O)c3ccc(Cl)cc3)ccc2O1,2,·,·
CN(C)C(=O)[C@]1(CCS(=O)(=O)c2ccccc2)N=C(c2ccc(OCCCO)cc2)O[C@@H]1c1ccccc1,-3,+,·
C[C@H]1CN([C@@H](C)CO)C(=O)Cc2cc(NC(=O)Cn3cnnn3)ccc2O[C@H]1CN(C)S(C)(=O)=O,2,·,·
C[C@@H]1CN([C@@H](C)CO)C(=O)c2cccc(NC(=O)Nc3ccc4c(c3)OCO4)c2O[C@@H]1CN(C)C(=O)Nc1ccc(C(F)(F)F)cc1,·,·,0
COc1cc(-c2cc(=O)c3c(O)c(OC)c(OC)c(O)c3o2)ccc1O,65*,·,-52
C[C@H]1CN([C@@H](C)CO)C(=O)c2cc(NC(=O)Cn3cnnn3)ccc2O[C@H]1CN(C)Cc1ccc(C(F)(F)F)cc1,0,·,·
CC(=O)NNC(=O)N1Cc2ccccc2Oc2ccc(Cl)cc21,·,+,2
Cn1c(SCc2nc(-c3cccs3)no2)nnc1-c1ccccc1,9,i,-10
CNC[C@@H]1Oc2c(NC(=O)c3cnccn3)cccc2C(=O)N([C@@H](C)CO)C[C@@H]1C,·,+,6
CCc1ccccc1OCC(=O)Nc1sc2c(c1C(N)=O)CCCC2,-5,i,15
C[C@@H]1CN([C@@H](C)CO)C(=O)Cc2cc(NS(=O)(=O)c3cccs3)ccc2O[C@@H]1CN(C)S(=O)(=O)c1cn(C)cn1,-2,·,·
CNC[C@@H]1OCCCC[C@@H](C)Oc2ccc(NS(=O)(=O)c3cn(C)cn3)cc2C(=O)N([C@@H](C)CO)C[C@@H]1C,·,i,-8
C[C@H](CO)N1C[C@H](C)[C@@H](CN(C)C(=O)Nc2ccccc2)Oc2ccc(NC(=O)Cn3cnnn3)cc2CC1=O,·,+,8
CC(C)OC(=O)c1cn(Cc2c(F)cccc2F)c2sc(-c3ccc(NC(=O)C(C)C)cc3)c(CN(C)Cc3ccccc3)c2c1=O,·,+,-51
O=C(C[C@@H]1CC[C@H](NC(=O)Nc2cc(F)ccc2F)[C@@H](CO)O1)NCc1ccncn1,·,i,·
C[C@H]1CN([C@@H](C)CO)C(=O)c2cc(NC(=O)Nc3ccc4c(c3)OCO4)ccc2O[C@H]1CN(C)C,1,i,-3
O=C(CSc1nnc(-c2ccncc2)o1)Nc1ccccc1,0,i,31
